Laboratory results as given in PubChem BioAssay (NCATS).
A number with no mark means an inactive call. Records with an inconclusive call do not appear. Calls of active or inactive are those of the source. Unless noted, the call rests on the fitted dose curve; in most records, active means well fitted curve in either direction with a large enough effect (not every such curve was filed as active); inconclusive means small, poorly fitted or top-dose-only effect, or another doubt; inactive means flat fitted curve, though single readings scatter.

Experiments:
[1] = biological target: Lysosomal acid glucosylceramidase (Homo sapiens) (UniProt P04062); assay: Glucocerebrosidase-p2 (AID 348; in the data active means potency below about 10 µM; further: potency means the concentration at half of the fitted maximal effect); conditions: purified GBA, blue fluorogenic substrate, 40 min
Outline: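 Normal human glucocerebrosidase (0.2 nM) with blue fluorogenic substrate (80 uM final) in citrate/phosphate pH 5.9 with 10mM sodium taurocholate, 0.01% tween-20; 40 min RT, NaOH/glycine stop; fluorescence Ex 365/Em 440; AC50 from a titration from 0.6 nM upwards.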

[2] = AP1 Signaling Pathway (AID 357); conditions: ME-180 AP-1-bla reporter, EGF-induced, beta-lactamase ratio, 5 h; at 7.69 µM (top of the series) unless noted;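 further: ME-180 reporter cells stimulated with EGF at its EC50 level; on the % scale 0 is the no-effect control and ±100 the full control effect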
Outline: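 Modulation of EGF-driven AP-1 transcription was assessed with a beta-lactamase reporter in ME-180 cells. Compound and EC50 EGF were co-incubated 5 hours at 37 °C before 2.5-hour CCF4 loading at room temperature and dual-emission reading.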

[3] = Stat Signaling Pathway (AID 446); conditions: ME-180 SIE beta-lactamase reporter, IL-6 stimulated, 5 h; at 7.69 µM (top of the series) unless noted;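 further: ME-180 cervical cancer cells given 40 pM IL-6 alongside compound; SIE-controlled beta-lactamase reporter measured as 460/530 nm FRET emission ratio; on the % scale 0 is the no-effect control and ±100 the full control effect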
Outline: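 Compound effects on IL-6-induced STAT reporter activity were measured in ME-180 cells. After overnight culture, cells were co-treated with 40 pM IL-6 for 5 hrs before beta-lactamase substrate loading at room temperature.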

[4] = biological target: Glucocorticoid receptor (Homo sapiens) (UniProt P04150); assay: GR-GFP Redistribution (AID 450;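 active means compounds whose dose series gives a full or clear partial fitted curve of increased nuclear translocation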; further: potency means the concentration at half of the fitted maximal effect); conditions: U2OS GR-GFP nuclear translocation, laser cytometry, 2 h
[5] = biological target: Glucocorticoid receptor (Homo sapiens) (UniProt P04150); assay: GR-EFC Redistribution (AID 451; calls by dose curve; further: potency means the concentration at half of the fitted maximal effect); conditions: CHO-K1 GR-EFC translocation, beta-gal luminescence, 2 h
Outline: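 CHO-K1 cells expressing nuclear EA and GR-ED fragments of b-gal; compounds titrated up to 46 uM final, 2 h at 37 C. GR nuclear translocation read as complemented b-gal luminescence after 1 h RT detection.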

[6] = biological target: Mitogen-activated protein kinase 10 (Mus musculus) (UniProt Q61831); assay: JNK3 AlphaScreen Assay (AID 530); conditions: JNK3 lysate, c-Jun phosphorylation; series mostly up to 11.4 µM;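 further: kinase came from lysate of stimulated human HepG2 cells; signal reports phosphorylation of biotinylated GST-cJun 1-79 at Ser73 with 10 µM ATP; on the % scale 0 is the no-effect control and ±100 the full control effect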
Outline: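 HepG2 lysate (IL-1b/TNFa pre-activated) + biotin-GST-cJun 1-79 + anti-pSer73 cJun; cpd titration, 15 min RT; ATP 10 uM start; Tris pH 7.6, MgCl2, DTT, vanadate; beads in EDTA buffer; AlphaScreen.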

[7] = biological target: 3',5'-cyclic-AMP phosphodiesterase 4B (Homo sapiens) (UniProt Q07343); assay: qHTS Assay for Inhibitors of PDE-IV (AID 607; active means well fitted activation curve with a large enough effect in the main read-out, with a control signal flat, not every such curve was filed as active; further: % of control where 0% means no effect); conditions: HEK293 ACTOne CNG channel cells, membrane potential fluorescence; series mostly up to 22.9 µM
Outline: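 ACTOne HEK293 cells carry a modified cAMP-gated CNG channel and express endogenous PDE4; plated 1000 cells/well, compounds up to 22.9 uM final. Membrane-potential dye fluorescence (ex 535/em 590) was read; parental cells received 10 uM forskolin + 100 uM RO 20-1724.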

[8] = biological target: Cytochrome P450 2C19 (Homo sapiens) (UniProt P33261); assay: qHTS Assay for Inhibitors and Substrates of Cytochrome P450 2C19 (AID 899; active means well fitted inhibition curve with a large enough effect; further: on the % scale 0 is the no-effect control and ±100 the full control effect; nearly all actives have a fitted effect of over 60% in size); conditions: recombinant CYP2C19, luciferin-H EGE luminescence; series mostly up to 11.4 µM
Outline: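 5 nM human CYP2C19 with 10uM Luciferin-H EGE (at KM) in 50mM KPO4, compound preincubated 10 min at 37C, then NADPH regeneration for 60 min at 37C. Luciferin read by luminescence after detection reagent; normalized to 57uM ketoconazole as full inhibition.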

[9] = biological target: Cytochrome P450 2D6 (Homo sapiens) (UniProt P10635); assay: qHTS Assay for Inhibitors and Substrates of Cytochrome P450 2D6 (AID 891; active means well fitted inhibition curve with a large enough effect; further: potency means the concentration at half of the fitted maximal effect; nearly all actives have a fitted effect of over 60% in size); conditions: recombinant CYP2D6, luciferin-ME EGE luminescence; series mostly up to 11.4 µM
Outline: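 Luminescent read-out of luciferin formed by 5 nM human CYP2D6 demethylating 30 uM Luciferin-ME EGE (Km level) over 60 min at room temperature after NADPH regeneration addition. Data normalized to full inhibition by 1.43 uM quinidine.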

[10] = qHTS Assay for Identification of Small Molecule Agonists for Hypoxia Response Element Signaling Pathway (AID 914; active means well fitted activation curve with a large enough effect in the signal ratio, with a control signal flat, not every such curve was filed as active; the % refers to the signal ratio; further: % of control where 0% means no effect); conditions: ME-180 (cervical carcinoma) HRE-bla reporter, beta-lactamase ratio, CoCl2, 17 h; activation: stronger effect = higher value
Outline: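 Cells were plated overnight, pin-dosed with compound in a titration series, co-stimulated with EC50 CoCl2 and incubated 17 hours at 37 degrees Celsius. CCF4 substrate was then loaded, and AC50 values came from the 460nm/530nm ratio.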

3',5'-cyclic-AMP phosphodiesterase 4B (Homo sapiens), sequence (Q07343 whole entry, looked up): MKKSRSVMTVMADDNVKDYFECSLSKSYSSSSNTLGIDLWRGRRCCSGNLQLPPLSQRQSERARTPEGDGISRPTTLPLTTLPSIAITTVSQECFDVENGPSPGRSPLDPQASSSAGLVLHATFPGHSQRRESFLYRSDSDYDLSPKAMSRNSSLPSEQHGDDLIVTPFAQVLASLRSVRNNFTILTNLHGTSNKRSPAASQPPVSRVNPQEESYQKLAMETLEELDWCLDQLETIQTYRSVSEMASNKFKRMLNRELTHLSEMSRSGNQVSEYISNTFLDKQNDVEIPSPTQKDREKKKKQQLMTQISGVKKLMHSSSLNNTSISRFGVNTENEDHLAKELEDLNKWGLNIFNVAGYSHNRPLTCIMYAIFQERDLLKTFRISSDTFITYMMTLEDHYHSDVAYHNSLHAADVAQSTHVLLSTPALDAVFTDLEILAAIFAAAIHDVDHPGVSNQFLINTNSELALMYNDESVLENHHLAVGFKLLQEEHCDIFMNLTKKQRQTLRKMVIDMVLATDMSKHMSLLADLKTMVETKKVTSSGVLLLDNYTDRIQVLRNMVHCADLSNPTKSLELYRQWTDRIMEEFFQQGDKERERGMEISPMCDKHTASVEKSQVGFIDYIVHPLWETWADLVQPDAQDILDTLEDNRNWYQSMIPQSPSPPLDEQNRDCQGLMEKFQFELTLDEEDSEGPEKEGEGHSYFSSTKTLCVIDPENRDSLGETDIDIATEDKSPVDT
Lysosomal acid glucosylceramidase (Homo sapiens), sequence (P04062 whole entry, looked up): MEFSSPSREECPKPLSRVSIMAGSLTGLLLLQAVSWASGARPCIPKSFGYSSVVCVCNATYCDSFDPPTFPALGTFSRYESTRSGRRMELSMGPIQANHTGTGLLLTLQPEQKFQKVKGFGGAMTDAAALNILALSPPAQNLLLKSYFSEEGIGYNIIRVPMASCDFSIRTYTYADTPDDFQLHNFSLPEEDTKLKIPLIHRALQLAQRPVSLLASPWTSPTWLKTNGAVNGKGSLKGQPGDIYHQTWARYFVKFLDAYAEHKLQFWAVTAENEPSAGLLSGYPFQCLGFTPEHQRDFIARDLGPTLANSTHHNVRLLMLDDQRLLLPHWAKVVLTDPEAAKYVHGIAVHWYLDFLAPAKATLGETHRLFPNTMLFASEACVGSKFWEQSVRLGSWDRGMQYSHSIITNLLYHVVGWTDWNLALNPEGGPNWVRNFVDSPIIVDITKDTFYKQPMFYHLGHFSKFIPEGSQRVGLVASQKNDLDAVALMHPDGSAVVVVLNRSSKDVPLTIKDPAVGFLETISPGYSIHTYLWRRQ
Glucocorticoid receptor (Homo sapiens), sequence (P04150 whole entry, looked up, the tested form may be a part): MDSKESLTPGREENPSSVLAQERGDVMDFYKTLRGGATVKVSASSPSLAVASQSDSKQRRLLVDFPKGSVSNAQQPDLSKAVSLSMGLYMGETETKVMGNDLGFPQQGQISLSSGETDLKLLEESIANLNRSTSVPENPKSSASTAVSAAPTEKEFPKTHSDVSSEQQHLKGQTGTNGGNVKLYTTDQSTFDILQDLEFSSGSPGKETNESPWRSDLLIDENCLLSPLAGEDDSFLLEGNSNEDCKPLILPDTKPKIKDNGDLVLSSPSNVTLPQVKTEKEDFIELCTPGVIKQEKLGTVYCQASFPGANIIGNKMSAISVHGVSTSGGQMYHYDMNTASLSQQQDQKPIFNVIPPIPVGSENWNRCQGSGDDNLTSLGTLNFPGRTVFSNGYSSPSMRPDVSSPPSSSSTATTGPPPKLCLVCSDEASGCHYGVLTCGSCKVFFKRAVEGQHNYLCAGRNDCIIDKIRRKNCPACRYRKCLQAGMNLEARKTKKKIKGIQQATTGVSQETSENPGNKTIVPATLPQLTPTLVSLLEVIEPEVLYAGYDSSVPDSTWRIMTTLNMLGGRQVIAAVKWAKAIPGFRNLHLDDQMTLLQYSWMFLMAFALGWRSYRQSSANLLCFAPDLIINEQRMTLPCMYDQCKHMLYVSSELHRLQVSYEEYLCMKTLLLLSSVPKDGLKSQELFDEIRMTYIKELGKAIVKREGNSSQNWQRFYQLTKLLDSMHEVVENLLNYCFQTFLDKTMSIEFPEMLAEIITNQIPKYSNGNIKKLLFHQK
Cytochrome P450 2D6 (Homo sapiens), sequence (P10635 whole entry, looked up): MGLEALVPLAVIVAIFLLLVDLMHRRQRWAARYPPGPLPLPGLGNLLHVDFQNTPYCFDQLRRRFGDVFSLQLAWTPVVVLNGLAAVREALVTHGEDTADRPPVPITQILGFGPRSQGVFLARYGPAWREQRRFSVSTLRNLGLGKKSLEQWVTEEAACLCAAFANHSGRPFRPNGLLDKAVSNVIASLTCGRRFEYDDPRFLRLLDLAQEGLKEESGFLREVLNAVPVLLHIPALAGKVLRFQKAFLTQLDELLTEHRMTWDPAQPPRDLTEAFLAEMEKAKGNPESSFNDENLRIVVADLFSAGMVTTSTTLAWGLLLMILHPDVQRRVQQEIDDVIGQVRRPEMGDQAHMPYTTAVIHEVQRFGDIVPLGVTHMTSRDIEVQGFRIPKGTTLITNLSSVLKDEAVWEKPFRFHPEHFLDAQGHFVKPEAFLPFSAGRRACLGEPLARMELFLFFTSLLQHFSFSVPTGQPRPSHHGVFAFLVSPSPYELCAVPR
Cytochrome P450 2C19 (Homo sapiens), sequence (P33261 whole entry, looked up): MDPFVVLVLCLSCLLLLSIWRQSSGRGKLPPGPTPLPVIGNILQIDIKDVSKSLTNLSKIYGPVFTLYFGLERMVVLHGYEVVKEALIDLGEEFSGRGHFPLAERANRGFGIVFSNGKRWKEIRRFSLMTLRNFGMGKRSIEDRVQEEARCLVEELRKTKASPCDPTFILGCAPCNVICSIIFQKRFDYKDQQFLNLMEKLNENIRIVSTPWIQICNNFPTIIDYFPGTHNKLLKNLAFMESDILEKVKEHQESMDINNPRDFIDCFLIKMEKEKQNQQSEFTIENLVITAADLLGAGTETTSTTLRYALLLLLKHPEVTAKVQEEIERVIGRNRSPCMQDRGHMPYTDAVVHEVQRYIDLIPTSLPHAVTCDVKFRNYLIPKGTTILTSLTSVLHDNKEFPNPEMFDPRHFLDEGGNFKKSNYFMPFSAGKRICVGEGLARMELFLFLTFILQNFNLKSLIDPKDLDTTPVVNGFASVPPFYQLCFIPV

| Structure (SMILES) | Potency [1] [µM] | activity change, negative = inhibition [2] [%] | activity, negative = inhibition [3] [%] | Potency [4] [µM] | Potency [5] [µM] | Potency [6] | Potency [7] | Potency [8] | Potency [9] | activation [10] [%] |
| --- | --- | --- | --- | --- | --- | --- | --- | --- | --- | --- |
| NC(CSS(=O)(=O)O)=N[C@@H]1C[C@H]2CC[C@@H]1C2 | > 11.4 | 16.8 | -5.27 | > 46 | > 9.22 | inactive | inactive | inactive |  |  |
| O=C1c2ccccc2C(=O)c2c(NC(=O)c3ccc4c5c(ncnc35)-c3ccccc3C4=O)cccc21 | > 11.4 | 5.12 | 0.00925 | > 46 | > 9.22 | inactive | inactive |  |  |  |
| O[C@@H](c1cc(-c2ccc(Cl)cc2)nc2ccccc12)[C@@H]1CCCCN1 | > 11.4 | -7.25 | -6.67 |  | > 9.22 | inactive | inactive |  | 0.631 µM (active) |  |
| NC(=O)[C@@H]1CCCNC1 | > 11.4 | 9.79 | 14.3 | > 46 | > 9.22 | inactive | inactive |  |  |  |
| Cc1cccc(C(=O)O)c1C[C@H]1NCC[C@H]2c3ccccc3N[C@@H]12 | > 11.4 | 29.4 | 4.38 | > 46 | > 9.22 | inactive | inactive |  |  |  |
| CN(C)CCC[C@@H]1c2ccccc2Oc2ccc(C(F)(F)F)cc21 | > 11.4 | 21.1 | 4.88 | > 46 | > 9.22 | inactive | inactive |  |  |  |
| O=C1C[C@H]2OCC=C3CN4CC[C@@]5(C(=O)O)[C@H](N1)[C@H]2[C@H]3C[C@H]45 | > 11.4 | 1.86 | -5.3 | > 46 | > 9.22 | inactive | inactive |  |  |  |
| C=C(CC(=O)O)C(=O)O (tested in a mixture with another compound) | > 11.4 | 6.49 | -4.69 | > 46 | > 9.22 | inactive | inactive |  |  |  |
| O=C(CCN1CCCCC1)c1csc2ccccc12 | > 11.4 | -4.73 | -9.72 | > 46 | > 9.22 | inactive | inactive |  |  | -7.69 |
| c1cc(CSc2ncnc3nc[nH]c23)ccn1 | > 11.4 | 10.4 | -2.3 | > 46 |  | inactive | inactive |  |  |  |
| C[N@@+]1(Cc2ccc(Cl)c(Cl)c2)CCC[C@@H]1c1ccc[n+](Cc2ccc(Cl)c(Cl)c2)c1 | > 11.4 | -3.2 | -0.293 | > 46 | > 9.22 | inactive | inactive |  | 3.16 µM (active) |  |
| CC1CCN(CC[S-])CC1.O.O.[Cl][Pt] | > 11.4 | 29.8 |  | > 46 | > 9.22 | inactive | inactive |  |  |  |
| CN(C)C(=O)C1CCN(Cc2c[nH]c3ccccc23)CC1 | > 11.4 | -1.75 | -4.74 | > 46 | > 9.22 |  | inactive |  |  | 16.5 |
